Results: PubChem BioAssay AID1851 (National Center for Advancing Translational Sciences (NCATS), 2009)
About 4,000 (25%) of roughly 16,000 compounds were called active. Roughly 26% stayed inconclusive and do not appear here. Calls follow the shape of the dose curve; as a rule, active = well fitted curve in the direction sought with a large enough effect; inconclusive = small, poorly fitted or top-dose-only effect, or effect the other way; inactive = no such curve, though single readings can be large or run the other way. Not all results are given here.

Target: Cytochrome P450 2C9 (Homo sapiens) (UniProt P11712)
Sequence (P11712 whole entry, looked up): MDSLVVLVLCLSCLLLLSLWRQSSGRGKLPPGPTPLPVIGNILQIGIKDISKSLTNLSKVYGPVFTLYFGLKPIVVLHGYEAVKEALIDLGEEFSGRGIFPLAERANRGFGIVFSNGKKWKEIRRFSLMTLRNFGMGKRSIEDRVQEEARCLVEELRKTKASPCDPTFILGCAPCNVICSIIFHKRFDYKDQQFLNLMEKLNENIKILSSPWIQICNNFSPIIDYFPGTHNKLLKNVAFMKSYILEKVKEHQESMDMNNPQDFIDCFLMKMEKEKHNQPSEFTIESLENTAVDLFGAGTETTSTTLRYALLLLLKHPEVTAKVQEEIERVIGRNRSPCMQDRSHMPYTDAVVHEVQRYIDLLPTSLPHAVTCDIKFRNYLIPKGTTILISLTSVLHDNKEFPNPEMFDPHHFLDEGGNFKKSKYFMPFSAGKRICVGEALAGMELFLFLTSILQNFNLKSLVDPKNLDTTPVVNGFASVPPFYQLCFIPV
Assay: Cytochrome panel assay with activity outcomes
Conditions: recombinant CYP, pro-luciferin dealkylation, luminescence, p450-cyp2c9; series mostly up to 57.1 µM; activity, negative = inhibition: at the top concentration
% is scaled to controls: 0 for no effect and ±100 for the full control effect.

Row | Compound | activity, negative = inhibition | AC50
1 | Cc1[nH]n(C(C)(C)C)c(=O)c1Sc1ccccc1 | – | 7.08 µM (active)
2 | COc1cccc(-c2nccc(NCc3cnc(C)cn3)n2)c1 | -10.6% [at 2.29 µM] (inactive) | –
3 | COc1ccc(N2CCN(C(=S)Nc3cc(C)ccc3C)CC2)cc1 | -18% (inactive) | –
4 | S=C1N[C@H](c2ccccc2)N[C@H](c2ccccc2)S1 | – | 2 µM (active)
5 | O=[N+]([O-])c1cccc(-c2nc(-c3cccs3)c(-c3cccs3)[nH]2)c1 | – | 1.58 µM (active)
6 | CN[C@H](CC(=O)O)C(=O)O | 11.3% (inactive) | –
7 | Cc1cccc(OCC(=O)NNC(=O)CSc2ncc(C#N)c(N)n2)c1 | -30.1% (inactive) | –
8 | Cc1ccc2[nH]c3c(c2c1)CN(C(=O)CN1c2ccc(F)cc2CCC1C)CC3 (stereo not drawn) | – | 10 µM (active)
9 | C[C@H]1[C@H](C)OC(=O)C[C@H](O)C[C@H](O)C[C@H](O)CC[C@H](O)[C@H](O)CC(=O)C[C@H](O)[C@H](C(=O)O)[C@H](O)C[C@H](O[C@@H]2O[C@@H](C)[C@H](O)[C@@H](N)[C@@H]2O)C=CC=CC=CC=CCCC=CC=C[C@@](C)(O)[C@H]1O | 14.1% [at 11.4 µM] (inactive) | –
10 | COC(=O)[C@H]1C[C@@H]1[C@H](NC(=O)c1cnccn1)c1ccccc1 | -9.04% (inactive) | –
11 | C=C1CCO[C@@]2([C@H](O)[C@@](C)(O)CO)NC(=O)[C@]1(O)NC2=O | 5.79% [at 11.4 µM] (inactive) | –
12 | CCCCN(C)Cc1c(C)[nH]c2ccc(Cl)cc2c1=O | -23.2% (inactive) | –
13 | Cc1c(CC(C)(C)C(=O)O)n(Cc2ccc(Cl)cc2)c2ccc(F)cc12 | 35.9% (inactive) | –
14 | COc1ccccc1CNc1ncnc2ccc(-c3ccccc3OC)cc12 | – | 0.794 µM (active)
15 | CCC(C)NC(=O)Cn1cnc2sc(C)cc2c1=O (stereo not drawn) | -1.84% (inactive) | –
16 | COc1ccccc1-c1cc(Nc2ccn[nH]2)ncn1 | -3.07% [at 2.29 µM] (inactive) | –
17 | O=C(c1ccncc1)N1CCC[C@@]2(CCN(Cc3ccccc3)C2)C1 | -19% (inactive) | –
18 | OC[C@@H]1O[C@H](O)[C@@H](Cl)[C@H](O)[C@@H]1O | 13.7% (inactive) | –
19 | CCN=C(Nc1cccc(F)c1)SC1CC(=O)N(c2ccc(OC)cc2)C1=O (stereo not drawn) | – | 6.31 µM (active)
20 | CCc1nc2cc(CC(=O)O)ccc2o1 | 1.01% (inactive) | –

Row | Compound | activity, negative = inhibition | AC50
21 | COc1ccc(C2c3c(ncn(CCN4CCOCC4)c3=N)Oc3ccc4ccccc4c32)cc1OC (stereo not drawn) | – | 8.91 µM (active)
22 | Cc1cc(NC(=O)CSc2nc3ccccc3c(=O)n2CCCC(=O)NCc2ccco2)n[nH]1 | – | 4.47 µM (active)
23 | O=c1ccn(-c2cccc(C(F)(F)F)c2)nc1-c1ccn(-c2ccccc2F)n1 | – | 10 µM (active)
24 | CC1=C(C(=O)O)N2C(=O)C(NC(=O)c3ccn(C)n3)C2SC1 (stereo not drawn) | -1.32% (inactive) | –
25 | COc1ccc(C(=O)N2CCC3(CC2)CN(C(=O)Nc2cccc(C#N)c2)C3)cc1 | -1.23% (inactive) | –
26 | COc1cccc(-c2ccc3ncnc(NC4CCNCC4)c3c2)c1 | 19.4% [at 2.29 µM] (inactive) | –
27 | CN(Cc1ccccc1)C(=O)CC(c1ccccc1)c1cc(Cl)ccc1O (stereo not drawn) | – | 4.47 µM (active)
28 | CC(/C=C1\N=C(SCc2ccccc2Cl)SC1=O)=C\c1ccccc1 | – | 1.58 µM (active)
29 | O=C(NC1CCCCC1)C(c1cccs1)N(Cc1cccs1)C(=O)c1ccco1 (stereo not drawn) | – | 8.91 µM (active)
30 | COc1ccc(-c2cc(C(=O)NCc3cccnc3)no2)cc1OC | 23.4% (inactive) | –
31 | C[C@](N)(COP(=O)(O)O)C(=O)O | -8.44% (inactive) | –
32 | CC(C)C(NC(=O)C1CCCCC1)C(=O)NCc1ccccn1 (stereo not drawn) | – | inactive
33 | COC(=O)[C@@]1(Cc2ccc(OC)cc2)[C@H]2c3cc(C(=O)N4CCCC4)n(CCc4c[nH]c5ccc(O)cc45)c3C[C@H]2CN1C(=O)c1ccccc1 | – | 3.16 µM (active)
34 | Oc1ccc(C2Nc3cccc4cccc(c34)N2)c(O)c1 | – | 14.1 µM (active)
35 | CN1c2ccccc2C(C)(C)C12C=Nc1c(cc(N3CCOCC3)c3ccccc13)O2 (stereo not drawn) | – | 1.58 µM (active)
36 | c1ccc(CNc2ccnc(-c3ccc4c(c3)OCO4)n2)cc1 | -0.997% [at 2.29 µM] (inactive) | –
37 | Cc1ccc(S(=O)(=O)N2CCN(S(C)(=O)=O)C2)cc1 | – | inactive
38 | CCOC(=O)N/N=C1/C[C@@H](O)[C@@H](O)[C@@H]2[C@@H]3C(=O)N(Cc4ccc5c(c4)OCO5)C(=O)[C@H]3CC[C@@H]12 | 1.72% [at 11.4 µM] (inactive) | –
39 | O=c1/c(=C\c2ccc(O)cc2)sc2n1C(c1ccccc1)C(c1ccccc1)=NN=2 (stereo not drawn) | – | 3.55 µM (active)
40 | Cc1ccc(CS(=O)(=O)CCC(=O)NCCCN2CCCC2)cc1 | -9.15% (inactive) | –

Row | Compound | activity, negative = inhibition | AC50
41 | FC(F)(F)c1nc(N2CCCC2)ncc1-c1nnnn1-c1ccccc1 | – | 6.31 µM (active)
42 | C=CCOc1ccc2cccc(/C=N/NC(=O)c3cc4cc([N+](=O)[O-])ccc4s3)c2c1 | -31.2% (inactive) | –
43 | CCOc1cc(NC(=S)Nc2ccccc2)c(OCC)cc1NC(=O)c1ccc(OC)cc1 | – | 1.78 µM (active)
44 | CCOC(=O)c1[nH]c2cc(OC)c(OC)cc2c1NC(=O)c1nonc1C | – | 0.708 µM (active)
45 | COc1ccc(Oc2c(C=O)c3ccccc3n2C)cc1 | -13% (inactive) | –
46 | CC(C)CC(=O)Nc1sc2c(c1C#N)CC(C)(C)NC2(C)C | -27.1% (inactive) | –
47 | CSc1c(-c2ccccc2)nc2ccc(Cl)cc2c1C(=O)O | – | 0.794 µM (active)
48 | CC(=O)c1cccc(NC(=O)/C(=C\c2ccco2)NC(=O)c2cccs2)c1 | – | 8.91 µM (active)
49 | COC(=O)CC[C@@H](C)[C@H]1CC[C@H]2[C@H]3CC[C@H]4C[C@@H]5CC[C@@]4(C)C3(O5)[C@@H](Br)[C@@H](Br)[C@@]12C | – | 2.51 µM (active)
50 | N#Cc1ccccc1-c1ccc2ncnc(NCCN3CCOCC3)c2c1 | 2.09% [at 2.29 µM] (inactive) | –
51 | CC(/C=C/c1ccco1)=N/NC(=O)c1ccccc1Cl | -14.2% (inactive) | –
52 | COc1cccc(-c2ccc3ncnc(NCCNC(C)=O)c3c2)c1 | -1.53% [at 2.29 µM] (inactive) | –
53 | CC[C@@]1(O)C(=O)OCc2c1cc1n(c2=O)Cc2cc3c(CN(C)C)c(O)ccc3nc2-1 | -1.39% [at 11.4 µM] (inactive) | –
54 | CCN(CC)CCNC(=O)c1cc(S(C)(=O)=O)ccc1OC | 8.64% (inactive) | –
55 | CCN(CC)CCCCCCCCOC(=O)c1cc(OC)c(OC)c(OC)c1 | -12.6% (inactive) | –
56 | O=C(OC1CCN(c2ccc([N+](=O)[O-])cc2)CC1)c1ccccc1 | – | 0.631 µM (active)
57 | COC(=O)CSc1ncc(OC)c(OC)n1 | 6.45% (inactive) | –
58 | Cc1cc(C)c(NC(=O)CSc2nnc(Cc3cccn3C)n2-c2ccc(F)cc2)c(C)c1 | – | 10 µM (active)
